PubChem BioAssay (NCI)
This is part of a sample that, as a whole, favours compounds with a hit. Of some 83,000 tested, about 20% had one in any assay.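 Interpretation: 100, growth as untreated; towards 0, rising growth inhibition; 0, no net growth; 0 to -100, cell death. Compounds scoring below 10 were considered active.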 Active and inactive are the calls of the source.

System: HL-60(TB) leukemia
Assay: NCI-60 one-dose screen, 48 h (100 = growth as untreated, 0 = no growth, -100 = all killed)
Settings: 10 µM unless noted

SMILES	growth
CC1(C)NCCC[C@]2(C)[C@H]3C=CC4=C5C[C@](C)(CO)CC[C@]5(C)CC[C@@]4(C)[C@]3(C)CC[C@@H]12	-52.8% [100 µM] (active)
COc1ccc2c(c1)C=C1CSCC3=Cc4cc(OC)ccc4OC13O2	-5.12% (active)
CC1(C)NC2=C(C(Nc3cccnc3)N1)C(c1ccc([N+](=O)[O-])cc1)C(C(=O)c1ccc(N=[N+]=[N-])cc1)O2 (stereo not given)	104% (inactive)
COc1cc(/C=C\c2cc(OC)c(OC)c(OC)c2)cc(N/C=C\C(=O)c2c[nH]c3ccccc23)c1OC	-30% (active)
Cc1ccc(S(=O)(=O)n2cc(-c3csc(-c4cn(C)c5ncccc45)n3)c3ccccc32)cc1	61.9% (inactive)
COc1ccc(/C=C2\N=C(c3ccccc3)N(c3cc(OC)c(OC)cc3C(=O)N3N=C(C)CC3=O)C2=O)cc1	107% (inactive)
Nc1c(C(=O)O)cc(Cl)cc1[N+](=O)[O-]	73.7% (inactive)
O=C(O)CCCCSCCCCC(=O)O	97.8% (inactive)
CC(=O)c1cc2c(N)c(C(=O)Nc3cccc(Cl)c3)sc2nc1C	48.9% (inactive)
COc1ccc2c(c1)O/C(=C\c1ccc([N+](=O)[O-])o1)C2=O	-17.7% (active)
CCn1cc(-c2ccnc(NCCNS(=O)(=O)c3ccc(Br)cc3)c2)c(-c2cccc(OC)c2)n1	81.4% (inactive)
O=c1oc2ccc(F)cc2c(=O)n1-c1ccc(I)cc1F	-42.8% (active)
COCN1CCC2N(COC)CCC3N(COC)CCC1N23 (stereo not given)	92.6% (inactive)
COc1ccc(OC)c(C2OC(c3ccc4ccccc4c3O)=NN2C(C)=O)c1 (stereo not given)	19% (inactive)
Fc1ccc([I+]c2ccc(F)cc2)cc1	54.5% (inactive)
CN1CCN(CCOc2ccc(-c3cnc4c(-c5cccc(F)c5F)cnn4c3)cc2)CC1	-49.9% (active)
CN(C)CCC(CCN(C)C)(C(=O)O)c1ccccc1	101% (inactive)
N#Cc1ccc(N2Cc3cc(Cl)ccc3OC3=C2C(=O)N(Cc2ccc(F)cc2)C3=O)cc1	-57.9% (active)
C[C@H](CCCC(=O)NCC#CCN1CCN(C)CC1)[C@H]1CC[C@H]2[C@@H]3CC[C@@H]4CC(=O)CC[C@]4(C)[C@H]3CC[C@]12C	94.3% (inactive)
Cc1sc2c(c1C)c(=O)nc1c(-c3nc(-c4ccccc4)cs3)n[nH]n12	94.1% (inactive)

SMILES	growth
C#CCN1C(=O)/C(=c2\sc3n(c2=O)NC2C(N=3)N(CC)C(=O)N2CC)c2ccccc21 (stereo not given)	-34.3% (active)
COc1ccc(C(=O)/C(=N/Nc2ccccc2)c2ccc(OC)cc2)cc1	88.4% (inactive)
CC(=O)[C@H]1CC[C@H]2[C@@H]3CCC4=CC(=O)C=C[C@]4(C)[C@H]3CC[C@]12C	90.9% (inactive)
Cc1ccc(S(=O)(=O)NC(=O)NCCSSCCNC(=O)NS(=O)(=O)c2ccc(C)cc2)cc1	102% (inactive)
CCC1=C(c2ccc(OC)cc2)C(C)(C)Oc2c1ccc(O)c2CN1CCCC1	-25.4% (active)
NCCNc1ccc([N+](=O)[O-])cc1	91.9% (inactive)
Cn1cc(C(=O)c2nc(-c3cn(C)c4ccc(F)cc34)no2)c2cc(F)ccc21	93.3% (inactive)
O=c1c2cc(Cl)ccc2oc2ccc(OCCCCCN3CCCCC3)cc12	38.5% (inactive)
COc1ccc(-c2cc(-c3cc(-c4ccc(OC)cc4)nc(N)n3)nc(N)n2)cc1	83.6% (inactive)
CCOC(=O)c1nc(Nc2ccc(C(C)=O)cc2)sc1C	95.5% (inactive)
CCCCCCCCCCCCNC(=O)[C@H]1CSC(c2cc(Br)cs2)N1 (stereo not given in full)	-36.9% (active)
COc1ccc(C2=NN(c3nc(-c4ccc(OC)cc4)c(C#N)c(=O)n3C)C(=O)CC2)cc1	99.5% (inactive)
CNCCCOc1c(Br)cc(CCNC(=O)/C(Cc2cc(Br)c(OC)c(Br)c2)=N/O)cc1Br	-57.1% (active)
CCOC(=O)c1c2c(cn1Cc1ccccc1)-c1oncc1CC2	98.6% (inactive)
C=CCSC(CC)(CC)C(=O)NC	89.3% (inactive)
O=Nc1c2cccnc2n2nnc3ccc(Cl)cc3c12	-48.7% (active)
Clc1ccc(C(/C=C/c2sc(Cl)nc2Cl)=N/Nc2cc(Cl)cc(Cl)c2)cc1	99.4% (inactive)
O=S(Nc1ccccc1)c1ccc(Cl)cc1 (stereo not given)	90.8% (inactive)
O=C(O)CCC/C=C\C[C@H]1C=CC(=O)/C1=C/C[C@@H](O)CCc1cccc(C(F)(F)F)c1	-11.7% (active)
Cc1cc(C)c2c(c1)N(C)c1ncnc(-n3c(C)nc4cc(C)ccc43)c1CC2C (stereo not given)	1.64% (active)
